Experimental data reported in PubChem BioAssay AID1159580 (chemical genetic matrix, 2015).
Several values for one entry are separate records, joined by “and”; a condition that tells them apart may be missing. Identical values can stand only once. About 2,000 (36%) of roughly 5,500 compounds were called active. Roughly 18% stayed inconclusive and do not appear here. Cut-off read from the data, not from the text of the source: active = normalized growth mostly below about 0.91 (no sharp cut-off); inconclusive = no clear call, values can overlap the other calls; inactive = mostly above about 0.92. The list shows a part of the results.

Assay: chemical genetic growth profiling, strain panel (AID 1159580);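 note: tested at 20 µM; growth read once vehicle control cultures reached saturation at 30 °C; 1 = growth at the plate median or of vehicle wells; lower values mean less growth of the strain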
Conditions: S. cerevisiae deletion strains, growth OD

Measured: normalized growth

C[C@@H]1CC(Cl)CC[C@H]1C(=O)OC(C)(C)C (some centres not stated)
inactive: locus YAL013W, strain DEP1, stronger effect = lower value 0.987 | locus YAL021C, strain ccr4, stronger effect = lower value 1.02 | locus YAL026C, strain drs2, stronger effect = lower value 0.973 | locus YAL030W, strain snc1, stronger effect = lower value 0.982 | locus YBL061C, strain skt5, stronger effect = lower value 0.983 | locus YBR009C, strain hhf1, stronger effect = lower value 0.948 | locus YBR021W, strain FUR4, stronger effect = lower value 0.976 | locus YBR023C, strain chs3, stronger effect = lower value 0.98 | locus YBR171W, strain sec66, stronger effect = lower value 0.979 | locus YBR229C, strain ROT2, stronger effect = lower value 0.992 | locus YBR231C, strain swc5, stronger effect = lower value 0.986 | locus YBR279W, strain paf1, stronger effect = lower value 0.993 | locus YCL011C, strain gbp2, stronger effect = lower value 0.979 | locus YCL016C, strain dcc1, stronger effect = lower value 0.98 | locus YCL029C, strain bik1, stronger effect = lower value 0.98 | locus YCL061C, strain MRC1, stronger effect = lower value 0.983 | locus YCL069W, strain vba3, stronger effect = lower value 0.985 | locus YCR088W, strain abp1, stronger effect = lower value 0.987 | locus YDL005C, strain med2, stronger effect = lower value 0.991 | locus YDL035C, strain GPR1, stronger effect = lower value 0.995 | locus YDL040C, strain nat1, stronger effect = lower value 0.982 | locus YDL074C, strain BRE1, stronger effect = lower value 0.948 | locus YDL101C, strain DUN1, stronger effect = lower value 0.985 | locus YDL134C, strain PPH21, stronger effect = lower value 0.997 | locus YDL185W, strain tfp1, stronger effect = lower value 0.952 | locus YDL192W, strain arf1, stronger effect = lower value 0.983 | locus YDR001C, strain nth1, stronger effect = lower value 0.976 | locus YDR069C, strain doa4, stronger effect = lower value 0.97 | locus YDR101C, strain arx1, stronger effect = lower value 0.969 | locus YDR137W, strain rgp1, stronger effect = lower value 0.93 | locus YDR150W, strain NUM1, stronger effect = lower value 0.984 | locus YDR159W, strain sac3, stronger effect = lower value 0.915 | locus YDR162C, strain NBP2, stronger effect = lower value 0.992 | locus YDR195W, strain ref2 0.961 | locus YDR297W, strain sur2, stronger effect = lower value 0.981 | locus YDR318W, strain mcm21, stronger effect = lower value 0.988 | locus YDR334W, strain swr1, stronger effect = lower value 0.978 | locus YDR335W, strain msn5, stronger effect = lower value 0.981 | locus YDR388W, stronger effect = lower value 0.994 | locus YDR392W, strain spt3, stronger effect = lower value 0.774 | locus YDR502C, strain sam2, stronger effect = lower value 0.992 | locus YEL003W, strain gim4, stronger effect = lower value 0.976 | locus YEL037C, strain rad23, stronger effect = lower value 0.983 | locus YEL061C, strain CIN8 (second series), stronger effect = lower value 0.984 | locus YEL061C, strain CIN8, stronger effect = lower value 0.989 | locus YER015W, strain faa2, stronger effect = lower value 0.986 | locus YER016W, strain bim1, stronger effect = lower value 0.975 | locus YER110C, stronger effect = lower value 0.986 | locus YER111C, strain swi4, stronger effect = lower value 0.964 | locus YER155C, strain BEM2 (second series), stronger effect = lower value 0.956 | locus YER155C, strain BEM2, stronger effect = lower value 0.997 | locus YER167W, strain BCK2, stronger effect = lower value 0.993 | locus YFR010W, strain ubp6, stronger effect = lower value 0.98 | locus YGL078C, strain dbp3, stronger effect = lower value 0.983 | locus YGL086W, strain mad1, stronger effect = lower value 1 | locus YGL167C, strain pmr1, stronger effect = lower value 0.973 | locus YGL173C, strain kem1, stronger effect = lower value 0.968 | locus YGL227W, strain vid30, stronger effect = lower value 0.988 | locus YGL240W, strain doc1, stronger effect = lower value 0.978 | locus YGL248W, strain PDE1, stronger effect = lower value 0.995 | locus YGL253W, strain hxk2, stronger effect = lower value 0.969 | locus YGR078C, strain PAC10, stronger effect = lower value 0.971 | locus YGR135W, strain pre9, stronger effect = lower value 0.988 | locus YGR229C, strain SMI1, stronger effect = lower value 0.909 | locus YGR252W, strain gcn5, stronger effect = lower value 1.19 | locus YHR013C, strain ard1, stronger effect = lower value 0.95 | locus YHR027C, strain rpn1, stronger effect = lower value 0.981 | locus YHR030C, strain SLT2, stronger effect = lower value 0.982 and 1.01 | locus YHR079C, strain IRE1 (second series), stronger effect = lower value 0.985 | locus YHR079C, strain IRE1, stronger effect = lower value 1.01 | locus YHR094C, strain hxt1, stronger effect = lower value 0.972 | locus YHR129C, strain ARP1, stronger effect = lower value 0.985 | locus YHR142W, strain chs7, stronger effect = lower value 1.01 | locus YHR200W, strain rpn10, stronger effect = lower value 0.997 | locus YIL066C, strain RNR3, stronger effect = lower value 0.995 | locus YIL073C, strain SPO22, stronger effect = lower value 0.96 | locus YIL125W, strain kgd1, stronger effect = lower value 0.987 | locus YIR030C, strain dcg1, stronger effect = lower value 0.993 | locus YJL092W, strain hpr5, stronger effect = lower value 0.984 | locus YJL095W, strain BCK1 (second series), stronger effect = lower value 0.984 | locus YJL095W, strain BCK1, stronger effect = lower value 1 and 1.01 | locus YJL115W, strain asf1, stronger effect = lower value 0.993 | locus YJL129C, strain trk1, stronger effect = lower value 0.975 | locus YJL134W, strain LCB3, stronger effect = lower value 0.99 | locus YJL154C, strain vps35, stronger effect = lower value 0.98 | locus YJL164C, strain tpk1, stronger effect = lower value 1 | locus YJL166W, strain qcr8, stronger effect = lower value 0.986 | locus YJL168C, strain set2, stronger effect = lower value 0.979 | locus YJL187C, strain SWE1 (second series), stronger effect = lower value 0.975 | locus YJL187C, strain SWE1, stronger effect = lower value 0.986 | locus YJR043C, strain POL32, stronger effect = lower value 0.977 | locus YJR066W, strain TOR1, stronger effect = lower value 0.939
